# In PubChem BioAssay AID463173 (ICCB-Longwood Screening Facility, Harvard Medical School, 2010):
# The whole screen tested about 52,000 compounds, of which about 1,700 (3.3%) were called active. This excerpt belongs to a sample that is enriched for actives. Values without a mark were called inactive. Rule as the data show it: active = survival mostly below about 52% (no sharp cut-off); inactive = mostly above about 56%.
# Tested on: Wild type
# Test: S. aureus survival, RN4220 and DeltatarO strains – OD600, teichoic acid synthesis inhibitors, primary screen (AID 463173)
# Conditions: S. aureus RN4220 wild type/DeltatarO growth, OD600, 18 h, stronger effect = lower value, screened at 18.75 µg/mL (by protocol)
row,Compound,survival
1,COc1cccc(COC(=O)c2nn(-c3ccccc3)nc2N)c1,24%
2,Cc1ccc(CNC(=O)c2cc3ccc4cccnc4c3[nH]2)cc1,0% (active)
3,COc1ccc(C(=O)NCC(c2ccc3c(c2)OCO3)N2CCN(c3ccccc3F)CC2)cc1 (configuration not stated),77%
4,Cc1ccccc1C(=O)NC1CCN(CC(=O)NC(C)(C)C)CC1,100%
5,CCc1nc2c(cnn2-c2ccc(C)cc2)c(=O)n1-c1ccc(C)cc1,18% (active)
6,CC1CCc2c(sc3nc(SCC(=O)Nc4c[nH]c(=O)[nH]c4=O)[nH]c(=O)c23)C1 (configuration not stated),107%
7,Cc1ccc(CCNC(=O)c2ccc(CSCc3ccc(C)cc3)o2)cc1,65%
8,CCOC(=O)C1CCC(CN(Cc2ccc(Cl)cc2)S(=O)(=O)c2cccc(Cl)c2C)CC1 (configuration not stated),82%
9,Cc1nn(C(=O)c2cccc([N+](=O)[O-])c2C)c(C)c1S(=O)(=O)N1CCCCCC1,-4% (active)
10,CSc1ncc(C(=O)NCc2cccc(F)c2)c(-c2ccccc2)n1,82%
11,COc1ccc(CNCCSc2nnnn2-c2ccccc2)cc1,83%
12,COc1cc(C2N=C(N)Nc3nc4ccccc4n32)ccc1OCCC(C)C (configuration not stated),85%
13,COc1ccc(-n2c(-c3ccc(Cl)cc3)cc3c2CC(C)(C)CC3=O)c(OC)c1,3% (active)
14,Cc1cccc(N2CC(c3nc4ccccc4n3CCC3CCCCC3)CC2=O)c1 (configuration not stated),44%
15,O=C(NCc1ccc(Cl)cc1)c1ccc2oc(=O)n(Cc3ccccc3)c2c1,129%
16,COc1ccc(-c2nc(CSCC(=O)N3CCN(c4ccc(OC)cc4)CC3)c(C)o2)cc1,81%
17,Cc1ccc(CNC(=O)c2cc(Sc3ccc(F)cc3F)nc3ccccc23)cc1,94%
18,COc1ccc(OCc2nc3ccccc3n2C(C)C)cc1,102%
19,CN(Cc1ccccc1)C(=O)Cn1c(=O)c2cccn2c2ccc(F)cc21,81%
20,COc1ccc(NS(=O)(=O)c2ccc3[nH]c4c(c3c2)CCCCC4)cc1,127%
21,Cc1cccc(-c2nc(CN3CCCC(C(=O)NCc4ccc(Cl)cc4)C3)c(C)o2)c1 (configuration not stated),2% (active)

row,Compound,survival
1,Cc1ccc2nc(-c3c[nH]c4ccccc34)c(Nc3ccc(F)cc3)n2c1,72%
2,Cc1ccc(S(=O)(=O)N(CC(=O)N2CCC(C(N)=O)CC2)c2ccccc2F)cc1,98%
3,Cc1csc2nc(-c3cccc(NC(=O)c4c(F)cccc4F)c3)cn12,121%
4,COC(=O)c1ccccc1NC(=O)c1ccc(COc2cc(C)cc(C)c2)o1,59%
5,Cc1cccc(S(=O)(=O)c2cn(Cc3ccc(F)cc3)c3cc(N4CCCCC4)c(F)cc3c2=O)c1,-4% (active)
6,Cc1ccc(C(=O)CSc2nc3cc(C(=O)NC4CCCC4)ccc3c(=O)n2CC2CCCO2)cc1 (configuration not stated),75%
7,CSc1ccc(/C=C(\C#N)C(=O)NC2CCCCC2)cc1,95%
8,Cc1ccc(Cl)cc1N1CCN(C(=O)c2cn(C3CCCCC3)c(=O)c3c2c2ccccc2n3C)CC1,76%
9,O=C(CSc1nc2cc(C(=O)NC3CCCC3)ccc2c(=O)n1CC1CCCO1)c1cccc(Cl)c1 (configuration not stated),-3% (active)
10,COc1ccc(OC)c(C(=O)CC2(O)C(=O)N(Cc3ccccc3C)c3ccccc32)c1 (configuration not stated),118%
11,CSc1ncc(C(=O)N2CCN(c3cccc(Cl)c3)CC2)c(C)n1,-3% (active)
12,Cc1ccc(NC(=O)c2ccc(-c3cccc(Cl)c3C)o2)cc1,1% (active)
13,CC(C)CCOc1ccc(Cn2c(=O)sc3ccccc32)cc1,-3% (active)
14,CC(=O)c1cccc(NC(=O)c2cc(-c3ccc4c(c3)OCCO4)on2)c1,77%
15,CC(C)(C)c1ccc(Oc2ccc(NC(=O)CCC(=O)OCC(=O)c3ccccc3)cc2)cc1,86%
16,O=C(Nn1c(Cc2ccccc2)nc2ccccc2c1=O)c1ccco1,107%
17,CC(C)CNS(=O)(=O)c1ccccc1,120%
18,Cc1ccc2nsnc2c1S(=O)(=O)NC(C)(C)C,96%
19,CCOC(=O)c1c(C)c(-c2ccccc2)n(CC(=O)Nc2ccc(OCC)cc2)c1C,82%
20,O=C(NCC12CC3CC(CC(C3)C1)C2)c1cc2nc(-c3ccccc3)cc(C(F)(F)F)n2n1,-12% (active)
21,CCn1ccc2cc(S(=O)(=O)N3CCC(C(=O)NCc4ccc(OC(C)C)cc4)CC3)ccc21,69%

row,Compound,survival
1,CCN(CC)C(C)C(=O)Nc1c(C)cccc1C (configuration not stated),109%
2,COc1ccc(CCNC(=O)C(=O)NCC(c2cccs2)S(=O)(=O)c2ccc(F)cc2)cc1 (configuration not stated),73%
3,CC(C)c1ccc(C(=O)CC2(O)C(=O)N(CCc3ccccc3)c3ccc(Cl)cc32)cc1 (configuration not stated),33%
4,Cc1ccc(N2CC(NC(=O)CCCc3ccccc3)CC2=O)cc1 (configuration not stated),53%
5,Cc1ccc(OCC(=O)Nc2ccc3nc(SCCOc4ccccc4)sc3c2)cc1,99%
6,COc1ccc(CCNC(=O)CCCn2c(SCC(N)=O)nc3cc4c(cc3c2=O)OCO4)cc1OC,81%
7,COc1cccc(-c2cc(C(=O)N3CCN(c4ccc(F)cc4)CC3)no2)c1,78%
8,CC(=O)Nc1ccc(NC(=O)c2cc3sccc3n2Cc2ccc(Cl)cc2)cc1,91%
9,CCOc1ccc(CNC(=O)C2CCN(S(=O)(=O)N3CCC(C)CC3)CC2)cc1OC,84%
10,COCCCNC(=O)c1ccc(Cn2c(=O)c3ccccc3n(CC(=O)Nc3c(C)cccc3C)c2=O)cc1,83%
11,Cc1ccc(NC(=O)CSc2nccn2C2CCCC2)cc1Cl,125%
12,COc1ccccc1CNC(=O)Cn1c(=O)nc(-c2ccccc2)c2ccccc21,67%
13,COc1ccc(NC(=O)c2csc3c2CCCCC3)cc1,72%
14,Clc1cccc(C2=NC(c3cccs3)=Nc3ccc(Br)cc3N2)c1,79%
15,Cc1ccc(N2CC(NC(=O)Cc3cccs3)CC2=O)cc1 (configuration not stated),0% (active)
16,Cc1ccc(S(=O)(=O)c2nc(-c3ccccc3)oc2N2CCN(c3ccccc3)CC2)cc1,86%
17,CCOc1ccc(Nc2c(S(=O)(=O)c3ccccc3)cnc3ccc(F)cc23)cc1,61%
18,Cc1c(Cl)cccc1-c1ccc(C(=O)Nc2ccc(F)cc2)o1,-1% (active)
19,Cc1ccccc1CNC(=O)c1ccc2c(c1)c(C)c(C)n2C,58%
20,CC(C)c1ccc(NC(=O)C2CCCN(S(=O)(=O)c3cccc4nsnc34)C2)cc1 (configuration not stated),70%
